Among the test systems are MOLT-4 leukemia; RPMI-8226 leukemia; OVCAR-8 ovarian; OVCAR-5 ovarian; OVCAR-4 ovarian; SK-OV-3 ovarian; IGROV1 ovarian; OVCAR-3 ovarian; HS 578T breast; NCI/ADR-RES ovarian; T-47D breast; BT-549 breast; MDA-MB-435 melanoma; SW-620 colon; MCF7 breast; HCT-116 colon; KM12 colon; HCC-2998 colon; SR leukemia.
What all share (experiment): NCI-60 one-dose screen, 48 h (100 = growth as untreated, 0 = no growth, -100 = all killed)
Common to all, as to settings: 10 µM unless noted

The panel holds about 83,000 compounds, 20% with a hit somewhere; the sample as a whole holds those more often.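 Interpretation: 100, growth as untreated; towards 0, rising growth inhibition; 0, no net growth; 0 to -100, cell death. Compounds scoring below 10 were considered active.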 Unmarked numbers belong to inactive results. Activity calls are given as the source filed them.

As to `CC[C@H](C)[C@@H]1OC(=O)C(C)(C)[C@H](O)[C@H](Cc2ccccc2)OC(=O)[C@H](C(C)C)OC(=O)[C@@H](NC(=O)c2cccc(NC=O)c2O)[C@@H](C)OC1=O`, the growth in the experiment on MOLT-4 leukemia was 37.7%; in the experiment with RPMI-8226 leukemia it was 29%; in the experiment with OVCAR-8 ovarian it was 51.3%; in the experiment on OVCAR-5 ovarian, 103%; with OVCAR-4 ovarian it was 28.7%; in the experiment on SK-OV-3 ovarian, 60.7%. Moreover, the growth is 53.6% with IGROV1 ovarian; 48.2% in the experiment with OVCAR-3 ovarian; 73.4% in the experiment with HS 578T breast; 53.4% in the experiment on NCI/ADR-RES ovarian; 33.2% with T-47D breast; 53.8% in the experiment on BT-549 breast. For the same compound, the growth with MDA-MB-435 melanoma was 53.2%; in the experiment on SW-620 colon, 60.8%; with MCF7 breast it was 40%; in the experiment with HCT-116 colon it was 36.5%; with KM12 colon, 53.5%.
With `O=C1CC2(CC3(Cl)C(Cl)=C(Cl)C2(Cl)C3(Cl)Cl)C(=O)O1` (stereo not drawn), the growth was 96.5% with MOLT-4 leukemia; 105% with RPMI-8226 leukemia; 104% in the experiment on OVCAR-8 ovarian; 94.4% in the experiment with OVCAR-5 ovarian; 116% in the experiment on OVCAR-4 ovarian; 112% in the experiment on SK-OV-3 ovarian. Moreover, the growth is 105% in the experiment with IGROV1 ovarian; 114% with OVCAR-3 ovarian; 101% in the experiment with NCI/ADR-RES ovarian; 99.6% in the experiment on T-47D breast; 107% with BT-549 breast; 103% in the experiment with MDA-MB-435 melanoma. For the same compound, the growth with SW-620 colon was 113%; with MCF7 breast it was 99.4%; in the experiment with HCT-116 colon, 91.1%; in the experiment on HCC-2998 colon it was 102%; with KM12 colon it was 106%.
`C=CCCCCCCCCC(=O)[O-].C=CCCCCCCCCC(=O)[O-].[Zn+2]`: the growth is 103% in the experiment on MOLT-4 leukemia; 95.2% in the experiment with RPMI-8226 leukemia; 96.6% in the experiment on OVCAR-8 ovarian; 106% in the experiment with OVCAR-5 ovarian; 115% in the experiment on OVCAR-4 ovarian; 112% with SK-OV-3 ovarian. Besides, the growth in the experiment with IGROV1 ovarian is 105%; in the experiment on OVCAR-3 ovarian, 118%; in the experiment with HS 578T breast, 105%; in the experiment on NCI/ADR-RES ovarian, 99.2%; in the experiment on BT-549 breast it was 108%; in the experiment with MDA-MB-435 melanoma it was 100%. For the same compound, the growth with SW-620 colon is 102%; in the experiment on MCF7 breast, 108%; in the experiment on HCT-116 colon it was 101%; in the experiment with HCC-2998 colon, 107%; in the experiment on KM12 colon it was 94.3%.
For `CC12CCC3C(CCC4Cc5[nH]c6ccccc6c5CC43C)C1CCC2O` (stereo not drawn), the growth in the experiment with MOLT-4 leukemia is 21.6%; in the experiment on RPMI-8226 leukemia, -20% (active); with OVCAR-8 ovarian, 36.9%; in the experiment on OVCAR-5 ovarian, 122%; with OVCAR-4 ovarian, 51.8%; with SK-OV-3 ovarian, 29.5%. For the same compound, the growth in the experiment on IGROV1 ovarian was 50.8%; in the experiment on OVCAR-3 ovarian, -28.3% (active); in the experiment with HS 578T breast, -8.19% (active); in the experiment on NCI/ADR-RES ovarian it was 38.4%; in the experiment on T-47D breast it was 29.2%; with BT-549 breast, 60.4%. For the same compound, the growth in the experiment with MDA-MB-435 melanoma is -25.2% (active); with SW-620 colon it was 11.5%; in the experiment with MCF7 breast, 5.13% (active); in the experiment with HCT-116 colon it was 23.3%; in the experiment with KM12 colon, 23.3%.
`O=C(Nc1ccc([As]=[As]c2ccc(NC(=O)c3ccccc3)cc2)cc1)c1ccccc1` (stereo not drawn): the growth with MOLT-4 leukemia was -27.5% (active); in the experiment with RPMI-8226 leukemia, 13.7%; in the experiment with OVCAR-8 ovarian, -82.1% (active); with OVCAR-5 ovarian it was -89.1% (active); with OVCAR-4 ovarian it was -43.1% (active); in the experiment on SK-OV-3 ovarian, -81.5% (active). Also, the growth in the experiment with IGROV1 ovarian was -40.4% (active); with HS 578T breast, -75.8% (active); with NCI/ADR-RES ovarian it was -38.6% (active); with T-47D breast, -51.9% (active); with BT-549 breast it was -90.4% (active); with MDA-MB-435 melanoma it was -77.2% (active). The growth with SW-620 colon was -67.3% (active); in the experiment with MCF7 breast it was -57.7% (active); in the experiment on HCT-116 colon, -92.4% (active); in the experiment with HCC-2998 colon, -80.5% (active); in the experiment with KM12 colon, -80.4% (active).
In the case of `Fc1ccc(N2COOC3(OOC2)C2CC4CC(C2)CC3C4)cc1`, the growth is -19.2% (active) in the experiment with SR leukemia; 95.4% with RPMI-8226 leukemia; 86.7% in the experiment with OVCAR-8 ovarian; 98.6% with OVCAR-5 ovarian; 101% in the experiment with OVCAR-4 ovarian; 105% in the experiment with SK-OV-3 ovarian. Besides, the growth is 16.5% in the experiment with IGROV1 ovarian; 97% in the experiment with OVCAR-3 ovarian; 109% in the experiment on HS 578T breast; 53.2% in the experiment on NCI/ADR-RES ovarian; 75.7% with T-47D breast; 95.4% with BT-549 breast. In addition, the growth in the experiment on MDA-MB-435 melanoma is 94.4%; in the experiment with SW-620 colon, 109%; in the experiment on MCF7 breast, 76.1%; with HCT-116 colon, 90.9%; in the experiment on HCC-2998 colon it was 106%; in the experiment with KM12 colon, 82.7%.
Consider `CN1CCCCC1C(C)(O)c1ccccc1` (stereo not drawn), for which the growth in the experiment on MOLT-4 leukemia was 102%; in the experiment with RPMI-8226 leukemia, 114%; with OVCAR-5 ovarian, 94.2%; in the experiment on OVCAR-4 ovarian it was 99.8%; with SK-OV-3 ovarian, 97.8%; in the experiment on IGROV1 ovarian it was 99.8%. In addition, the growth in the experiment with OVCAR-3 ovarian was 111%; in the experiment on HS 578T breast, 108%; in the experiment with NCI/ADR-RES ovarian it was 96.1%; in the experiment on T-47D breast, 92.2%; in the experiment with BT-549 breast it was 87.4%; with MDA-MB-435 melanoma, 99.2%. Besides, the growth in the experiment on SW-620 colon was 110%; with MCF7 breast it was 85.7%; with HCT-116 colon it was 93%; in the experiment on HCC-2998 colon it was 115%; in the experiment on KM12 colon, 106%.
Take `CN(C)C(=O)Oc1ccccc1-c1ccccc1`: the growth with SR leukemia was 103%; with RPMI-8226 leukemia, 104%; in the experiment on OVCAR-8 ovarian it was 100%; in the experiment on OVCAR-5 ovarian, 109%; with OVCAR-4 ovarian, 128%; in the experiment on SK-OV-3 ovarian it was 100%. For the same compound, the growth in the experiment on IGROV1 ovarian was 113%; with OVCAR-3 ovarian, 108%; with HS 578T breast it was 113%; in the experiment with NCI/ADR-RES ovarian, 102%; in the experiment with T-47D breast, 93.3%; in the experiment on BT-549 breast, 90.7%. Further, the growth with MDA-MB-435 melanoma was 112%; in the experiment with SW-620 colon it was 109%; in the experiment with MCF7 breast it was 105%; in the experiment on HCT-116 colon, 111%; in the experiment with HCC-2998 colon, 96.1%; in the experiment with KM12 colon, 103%.

Source of the values: PubChem BioAssay (NCI).
